The values below come from ChEMBL document CHEMBL1961873, “Compounds: GSK PKIS; Assays: Nanosyn kinase panel” (2012).

The term inhibition denotes the relative decrease from the control value, in per cent.

Molecules are shown by their SMILES.

Test [1] addresses Protein kinase C gamma type (Homo sapiens) (UniProt P05129). Conditions: at 1 µM.
The target of test [2] is T1, Protein kinase C iota type (Homo sapiens) (UniProt P41743).
T1 sequence (whole entry): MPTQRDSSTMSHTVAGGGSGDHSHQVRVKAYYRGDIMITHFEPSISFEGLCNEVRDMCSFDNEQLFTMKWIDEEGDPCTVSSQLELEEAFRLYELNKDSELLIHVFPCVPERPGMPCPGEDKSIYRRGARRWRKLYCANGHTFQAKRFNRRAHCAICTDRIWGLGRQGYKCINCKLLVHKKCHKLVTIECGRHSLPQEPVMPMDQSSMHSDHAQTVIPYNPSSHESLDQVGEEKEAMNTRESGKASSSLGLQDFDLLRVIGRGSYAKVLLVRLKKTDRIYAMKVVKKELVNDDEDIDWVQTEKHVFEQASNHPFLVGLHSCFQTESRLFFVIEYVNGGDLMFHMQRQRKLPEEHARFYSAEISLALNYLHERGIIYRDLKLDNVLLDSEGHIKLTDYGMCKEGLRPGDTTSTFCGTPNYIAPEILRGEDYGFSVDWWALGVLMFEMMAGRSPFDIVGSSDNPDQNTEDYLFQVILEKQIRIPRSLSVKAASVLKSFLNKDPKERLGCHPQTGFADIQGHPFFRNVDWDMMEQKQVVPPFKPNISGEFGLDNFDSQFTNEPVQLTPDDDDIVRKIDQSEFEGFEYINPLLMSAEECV
Conditions: at 0.1 µM.

Test [3] deals with T1, Protein kinase C iota type (Homo sapiens). The following applies: at 1 µM.
Test [4] deals with Protein kinase C theta type (Homo sapiens) (UniProt Q04759). The following applies: at 0.1 µM.
For test [5] the target is unchanged. Conditions: at 1 µM.
The target of test [6] is Protein kinase C beta type (Homo sapiens) (UniProt P05771). Conditions: at 0.1 µM.
For test [7] the target is unchanged. The following applies: at 1 µM.
Test [8] addresses T2, Serine/threonine-protein kinase D1 (Homo sapiens) (UniProt Q15139).
T2 sequence (whole entry): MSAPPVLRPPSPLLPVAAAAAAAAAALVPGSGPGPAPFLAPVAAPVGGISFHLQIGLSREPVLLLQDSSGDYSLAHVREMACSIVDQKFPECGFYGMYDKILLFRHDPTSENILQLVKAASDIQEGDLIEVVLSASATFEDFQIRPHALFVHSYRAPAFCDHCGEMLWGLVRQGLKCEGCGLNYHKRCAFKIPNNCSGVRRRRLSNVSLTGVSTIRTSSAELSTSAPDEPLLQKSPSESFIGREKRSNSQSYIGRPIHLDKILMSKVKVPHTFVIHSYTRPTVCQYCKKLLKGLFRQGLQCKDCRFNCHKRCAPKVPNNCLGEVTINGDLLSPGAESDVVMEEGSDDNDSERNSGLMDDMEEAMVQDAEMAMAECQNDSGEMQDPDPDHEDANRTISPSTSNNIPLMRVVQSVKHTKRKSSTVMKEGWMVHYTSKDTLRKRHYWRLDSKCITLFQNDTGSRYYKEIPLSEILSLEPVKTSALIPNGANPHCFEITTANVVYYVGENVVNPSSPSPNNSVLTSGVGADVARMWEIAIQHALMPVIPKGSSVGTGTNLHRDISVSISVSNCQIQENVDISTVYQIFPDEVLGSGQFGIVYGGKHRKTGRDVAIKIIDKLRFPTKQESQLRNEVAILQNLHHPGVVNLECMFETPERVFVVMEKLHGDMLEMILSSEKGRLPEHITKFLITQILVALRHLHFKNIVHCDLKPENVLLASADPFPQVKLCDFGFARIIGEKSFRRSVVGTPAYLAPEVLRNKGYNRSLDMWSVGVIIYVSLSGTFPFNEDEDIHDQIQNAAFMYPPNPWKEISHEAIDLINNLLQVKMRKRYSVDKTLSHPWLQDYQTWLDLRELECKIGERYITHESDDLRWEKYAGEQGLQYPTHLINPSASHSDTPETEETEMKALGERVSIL
Conditions: at 0.1 µM.

The target of test [9] is T2, Serine/threonine-protein kinase D1 (Homo sapiens). Conditions: at 1 µM.
Test [10] addresses T3, Serine/threonine-protein kinase D2 (Homo sapiens) (UniProt Q9BZL6).
T3 sequence (whole entry): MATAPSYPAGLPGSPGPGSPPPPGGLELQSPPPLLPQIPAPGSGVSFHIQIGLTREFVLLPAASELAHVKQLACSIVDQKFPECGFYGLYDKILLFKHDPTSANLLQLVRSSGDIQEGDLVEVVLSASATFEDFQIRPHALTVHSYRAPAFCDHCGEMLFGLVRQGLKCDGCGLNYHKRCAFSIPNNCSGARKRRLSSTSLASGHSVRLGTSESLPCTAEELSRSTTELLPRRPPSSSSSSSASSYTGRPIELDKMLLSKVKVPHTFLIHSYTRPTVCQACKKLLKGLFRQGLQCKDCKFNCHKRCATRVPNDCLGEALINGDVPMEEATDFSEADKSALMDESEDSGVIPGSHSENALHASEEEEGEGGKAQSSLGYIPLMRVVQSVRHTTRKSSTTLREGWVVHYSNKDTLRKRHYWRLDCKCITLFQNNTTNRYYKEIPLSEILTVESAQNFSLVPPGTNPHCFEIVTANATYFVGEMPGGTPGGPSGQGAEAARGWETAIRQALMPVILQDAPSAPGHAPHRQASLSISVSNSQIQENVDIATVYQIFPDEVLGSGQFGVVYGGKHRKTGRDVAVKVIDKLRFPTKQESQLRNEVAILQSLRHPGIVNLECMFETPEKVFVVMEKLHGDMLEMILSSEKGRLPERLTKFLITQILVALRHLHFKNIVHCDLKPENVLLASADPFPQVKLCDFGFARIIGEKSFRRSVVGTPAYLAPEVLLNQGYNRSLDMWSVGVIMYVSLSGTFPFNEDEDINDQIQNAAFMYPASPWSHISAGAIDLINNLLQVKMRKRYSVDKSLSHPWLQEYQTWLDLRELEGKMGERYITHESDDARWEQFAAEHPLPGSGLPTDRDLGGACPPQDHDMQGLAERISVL
Conditions: at 0.1 µM.

Test [11] has as its target T3, Serine/threonine-protein kinase D2 (Homo sapiens). The following applies: at 1 µM.
Test [12] concerns the target T4, Serine/threonine-protein kinase D3 (Homo sapiens) (UniProt O94806).
T4 sequence (whole entry): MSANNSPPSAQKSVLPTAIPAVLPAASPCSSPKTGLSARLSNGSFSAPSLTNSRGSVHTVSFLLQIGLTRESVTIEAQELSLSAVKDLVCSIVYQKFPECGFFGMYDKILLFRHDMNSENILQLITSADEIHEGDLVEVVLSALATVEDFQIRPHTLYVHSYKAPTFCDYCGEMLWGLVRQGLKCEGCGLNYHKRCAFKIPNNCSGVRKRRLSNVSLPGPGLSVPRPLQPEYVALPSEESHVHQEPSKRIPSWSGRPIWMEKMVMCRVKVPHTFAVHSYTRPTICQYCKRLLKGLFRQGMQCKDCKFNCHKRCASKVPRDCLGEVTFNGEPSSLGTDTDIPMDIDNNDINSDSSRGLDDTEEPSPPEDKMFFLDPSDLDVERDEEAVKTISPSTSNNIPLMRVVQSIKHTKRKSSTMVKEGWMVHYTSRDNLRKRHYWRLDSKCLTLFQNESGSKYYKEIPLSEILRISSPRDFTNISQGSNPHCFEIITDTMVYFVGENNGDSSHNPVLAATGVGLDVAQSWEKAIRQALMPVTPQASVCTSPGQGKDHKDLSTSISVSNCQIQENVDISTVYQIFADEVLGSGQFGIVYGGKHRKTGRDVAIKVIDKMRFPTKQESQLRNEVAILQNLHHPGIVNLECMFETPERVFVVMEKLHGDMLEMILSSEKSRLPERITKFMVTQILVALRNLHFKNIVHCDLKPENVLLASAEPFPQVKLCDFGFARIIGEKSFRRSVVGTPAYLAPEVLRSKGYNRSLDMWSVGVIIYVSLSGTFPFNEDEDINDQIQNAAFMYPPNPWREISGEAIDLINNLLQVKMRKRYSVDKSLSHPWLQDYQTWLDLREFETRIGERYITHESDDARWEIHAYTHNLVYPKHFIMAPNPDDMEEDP
Conditions: at 0.1 µM.

For test [13], the target named is T4, Serine/threonine-protein kinase D3 (Homo sapiens). Conditions: at 1 µM.
Test [14] concerns the target T5, cGMP-dependent protein kinase 1 (Homo sapiens) (UniProt Q13976).
T5 sequence (whole entry): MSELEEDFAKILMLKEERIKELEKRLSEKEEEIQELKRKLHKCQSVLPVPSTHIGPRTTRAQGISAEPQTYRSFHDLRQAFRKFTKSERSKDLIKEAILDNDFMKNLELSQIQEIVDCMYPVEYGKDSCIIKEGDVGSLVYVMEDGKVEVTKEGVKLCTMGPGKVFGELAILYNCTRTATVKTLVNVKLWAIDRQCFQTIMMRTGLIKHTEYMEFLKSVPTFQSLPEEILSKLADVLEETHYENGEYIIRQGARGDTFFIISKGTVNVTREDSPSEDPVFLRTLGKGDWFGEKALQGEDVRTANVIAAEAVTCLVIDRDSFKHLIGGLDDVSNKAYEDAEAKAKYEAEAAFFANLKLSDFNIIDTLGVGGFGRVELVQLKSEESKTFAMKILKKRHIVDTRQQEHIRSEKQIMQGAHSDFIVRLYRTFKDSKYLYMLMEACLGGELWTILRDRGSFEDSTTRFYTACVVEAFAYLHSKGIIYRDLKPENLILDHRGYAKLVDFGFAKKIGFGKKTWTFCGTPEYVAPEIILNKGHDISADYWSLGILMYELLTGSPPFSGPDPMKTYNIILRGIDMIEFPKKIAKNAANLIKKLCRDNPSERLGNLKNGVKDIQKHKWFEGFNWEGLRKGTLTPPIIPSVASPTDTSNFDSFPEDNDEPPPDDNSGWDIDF
The following applies: at 0.1 µM.

Test [15] deals with T5, cGMP-dependent protein kinase 1 (Homo sapiens). Conditions: at 1 µM.
In test [16] the target is T6, cGMP-dependent protein kinase 2 (Homo sapiens) (UniProt Q13237).
T6 sequence (whole entry): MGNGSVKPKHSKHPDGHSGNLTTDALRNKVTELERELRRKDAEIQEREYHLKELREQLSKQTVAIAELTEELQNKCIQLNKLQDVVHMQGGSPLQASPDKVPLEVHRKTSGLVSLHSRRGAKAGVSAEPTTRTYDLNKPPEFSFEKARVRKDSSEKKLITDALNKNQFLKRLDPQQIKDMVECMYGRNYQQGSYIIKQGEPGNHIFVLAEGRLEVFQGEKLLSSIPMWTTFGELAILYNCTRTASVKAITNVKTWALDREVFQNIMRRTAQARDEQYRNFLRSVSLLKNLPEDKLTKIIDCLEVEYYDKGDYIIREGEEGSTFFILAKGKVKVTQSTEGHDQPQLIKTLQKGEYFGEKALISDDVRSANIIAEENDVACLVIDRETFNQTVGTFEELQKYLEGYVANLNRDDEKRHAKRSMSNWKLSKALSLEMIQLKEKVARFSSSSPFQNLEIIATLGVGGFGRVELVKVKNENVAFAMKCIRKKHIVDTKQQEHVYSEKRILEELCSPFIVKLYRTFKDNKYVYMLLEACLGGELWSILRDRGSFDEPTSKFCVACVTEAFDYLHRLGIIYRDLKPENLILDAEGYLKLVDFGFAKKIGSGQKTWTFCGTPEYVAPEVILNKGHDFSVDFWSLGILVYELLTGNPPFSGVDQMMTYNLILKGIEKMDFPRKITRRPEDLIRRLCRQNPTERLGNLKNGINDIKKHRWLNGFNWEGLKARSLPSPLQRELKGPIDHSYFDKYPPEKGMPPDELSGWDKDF
The following applies: at 0.1 µM.

The target in test [17] is T6, cGMP-dependent protein kinase 2 (Homo sapiens). The following applies: at 1 µM.
Test [18] concerns the target T7, cAMP-dependent protein kinase catalytic subunit PRKX (Homo sapiens) (UniProt P51817).
T7 sequence (whole entry): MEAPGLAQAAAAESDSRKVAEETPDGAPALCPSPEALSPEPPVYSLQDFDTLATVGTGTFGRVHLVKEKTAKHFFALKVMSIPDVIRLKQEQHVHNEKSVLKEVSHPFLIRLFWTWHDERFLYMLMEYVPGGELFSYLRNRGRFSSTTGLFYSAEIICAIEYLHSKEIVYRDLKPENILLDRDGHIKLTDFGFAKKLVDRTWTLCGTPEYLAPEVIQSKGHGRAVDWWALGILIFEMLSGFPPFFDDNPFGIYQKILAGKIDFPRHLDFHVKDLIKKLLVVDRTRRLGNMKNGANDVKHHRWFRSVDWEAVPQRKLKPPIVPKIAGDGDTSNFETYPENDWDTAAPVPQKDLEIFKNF
Conditions: at 0.1 µM.

Test [19] has as its target T7, cAMP-dependent protein kinase catalytic subunit PRKX (Homo sapiens). Conditions: at 1 µM.
In test [20] the target is Rho-associated protein kinase 1 (Homo sapiens) (UniProt Q13464). The following applies: at 0.1 µM.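 Note: values are mean percent inhibition of ROCK1.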
Sequence of Rho-associated protein kinase 1 (Homo sapiens) (Q13464 2-1354 limits assumed): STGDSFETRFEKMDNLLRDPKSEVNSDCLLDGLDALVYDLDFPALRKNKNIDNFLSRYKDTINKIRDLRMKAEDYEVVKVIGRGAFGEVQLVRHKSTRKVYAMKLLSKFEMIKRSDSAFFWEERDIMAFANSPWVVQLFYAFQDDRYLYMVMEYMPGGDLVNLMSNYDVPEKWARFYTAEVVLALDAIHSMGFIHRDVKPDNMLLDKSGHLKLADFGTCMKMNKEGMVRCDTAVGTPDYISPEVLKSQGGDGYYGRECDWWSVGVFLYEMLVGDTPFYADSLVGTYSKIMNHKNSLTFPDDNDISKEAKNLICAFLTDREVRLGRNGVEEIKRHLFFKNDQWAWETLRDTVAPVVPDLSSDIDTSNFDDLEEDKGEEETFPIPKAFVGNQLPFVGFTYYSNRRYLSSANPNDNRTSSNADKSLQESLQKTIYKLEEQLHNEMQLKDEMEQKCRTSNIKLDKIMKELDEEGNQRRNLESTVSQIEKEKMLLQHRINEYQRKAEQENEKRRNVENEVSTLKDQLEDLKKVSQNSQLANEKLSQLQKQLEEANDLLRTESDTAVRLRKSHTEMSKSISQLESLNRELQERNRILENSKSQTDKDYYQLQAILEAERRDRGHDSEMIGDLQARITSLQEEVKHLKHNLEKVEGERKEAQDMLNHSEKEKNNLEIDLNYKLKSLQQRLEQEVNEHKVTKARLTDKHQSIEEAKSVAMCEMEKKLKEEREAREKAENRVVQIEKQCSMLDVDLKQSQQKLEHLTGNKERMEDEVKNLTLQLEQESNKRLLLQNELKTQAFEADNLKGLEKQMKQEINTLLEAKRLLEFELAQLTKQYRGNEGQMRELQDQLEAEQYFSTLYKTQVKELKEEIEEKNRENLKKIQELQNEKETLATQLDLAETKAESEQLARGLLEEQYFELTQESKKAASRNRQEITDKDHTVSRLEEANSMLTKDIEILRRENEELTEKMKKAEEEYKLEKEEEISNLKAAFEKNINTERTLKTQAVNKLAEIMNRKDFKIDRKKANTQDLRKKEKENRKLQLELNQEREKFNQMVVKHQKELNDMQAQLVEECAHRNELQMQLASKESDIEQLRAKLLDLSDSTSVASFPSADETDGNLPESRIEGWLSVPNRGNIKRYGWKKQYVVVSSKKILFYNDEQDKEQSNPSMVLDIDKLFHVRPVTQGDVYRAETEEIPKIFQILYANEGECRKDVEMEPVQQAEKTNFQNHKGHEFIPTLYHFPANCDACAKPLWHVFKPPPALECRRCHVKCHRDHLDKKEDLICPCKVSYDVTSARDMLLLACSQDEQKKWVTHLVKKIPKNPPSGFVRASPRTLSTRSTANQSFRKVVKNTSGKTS

Sequence of Protein kinase C beta type (Homo sapiens) (P05771 2-671 limits assumed): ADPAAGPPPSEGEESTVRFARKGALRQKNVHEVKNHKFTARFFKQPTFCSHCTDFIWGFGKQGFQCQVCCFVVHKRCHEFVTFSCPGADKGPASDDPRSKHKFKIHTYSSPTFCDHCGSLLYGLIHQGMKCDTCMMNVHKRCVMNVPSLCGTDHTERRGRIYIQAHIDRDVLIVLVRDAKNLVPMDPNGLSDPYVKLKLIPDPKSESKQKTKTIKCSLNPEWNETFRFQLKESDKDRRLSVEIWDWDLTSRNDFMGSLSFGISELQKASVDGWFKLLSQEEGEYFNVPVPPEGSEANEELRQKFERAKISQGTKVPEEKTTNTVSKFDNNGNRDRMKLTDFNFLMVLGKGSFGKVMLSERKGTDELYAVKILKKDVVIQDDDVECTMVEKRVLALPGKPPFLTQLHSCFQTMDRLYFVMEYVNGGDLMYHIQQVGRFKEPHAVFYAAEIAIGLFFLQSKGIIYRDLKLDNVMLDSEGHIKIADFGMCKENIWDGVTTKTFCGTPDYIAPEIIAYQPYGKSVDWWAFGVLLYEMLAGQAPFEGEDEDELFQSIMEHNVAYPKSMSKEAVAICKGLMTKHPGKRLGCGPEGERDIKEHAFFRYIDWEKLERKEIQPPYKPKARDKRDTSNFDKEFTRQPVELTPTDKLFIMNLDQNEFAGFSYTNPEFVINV
Sequence of Protein kinase C theta type (Homo sapiens) (Q04759 whole entry, looked up): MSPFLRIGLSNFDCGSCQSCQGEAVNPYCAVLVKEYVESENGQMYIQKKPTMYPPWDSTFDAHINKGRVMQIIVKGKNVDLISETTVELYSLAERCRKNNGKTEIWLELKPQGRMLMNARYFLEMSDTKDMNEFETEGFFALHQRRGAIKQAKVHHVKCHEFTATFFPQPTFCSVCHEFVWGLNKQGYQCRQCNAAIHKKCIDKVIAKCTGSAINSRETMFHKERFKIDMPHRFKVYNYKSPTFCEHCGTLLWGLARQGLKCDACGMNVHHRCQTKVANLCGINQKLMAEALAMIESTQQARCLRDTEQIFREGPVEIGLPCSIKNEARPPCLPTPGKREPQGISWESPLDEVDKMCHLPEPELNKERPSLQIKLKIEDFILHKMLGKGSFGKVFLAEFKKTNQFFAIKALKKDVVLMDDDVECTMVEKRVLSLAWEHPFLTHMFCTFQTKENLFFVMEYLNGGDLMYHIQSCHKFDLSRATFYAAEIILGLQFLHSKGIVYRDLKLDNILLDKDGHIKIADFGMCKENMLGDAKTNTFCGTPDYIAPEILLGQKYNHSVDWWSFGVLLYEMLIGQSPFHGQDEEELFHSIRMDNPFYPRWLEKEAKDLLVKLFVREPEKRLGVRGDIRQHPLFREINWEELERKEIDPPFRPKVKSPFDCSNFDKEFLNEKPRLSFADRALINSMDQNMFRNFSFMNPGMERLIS

For the molecule `COc1cc2c(cc1Nc1nc(Nc3cccc(F)c3C(N)=O)c3cc[nH]c3n1)N(C(=O)CN1CCN(C(C)C)CC1)CC2`, the inhibition was 3.85% in test [1]; -0.63% in [2]; -1.02% in test [3]; 2.08% in test [4]; 5.05% in test [5]; 1.31% in test [6]. Besides, the inhibition in test [7] came out at 2.64%; in [8], 4.89%; in test [9], 12.4%; in test [10] it was 4.84%; in [11], 8.82%; in test [12], 3.64%. The inhibition in test [13] was 8.43%; in test [14] it was 4.61%; in [15] it was 10.1%; in [16] it was 3.86%; in [17], 5.6%; in test [18] it was 2.44%. Besides, the inhibition in [19] was determined as 2.36%; in test [20], 0.72%.
In the case of `OCCCNc1nccc(-c2c(-c3ccc(F)cc3)nn3cc(C(F)(F)F)ccc23)n1`, the inhibition turned out to be 1.12% in [1]; 0.77% in [2]; 4.1% in test [3]; 0.12% in test [4]; 0.91% in [5]; 1.5% in [6]. Further, the inhibition in test [7] came out at 7.52%; in test [8], 1.85%; in test [9], 14.1%; in [10] it was 2.01%; in test [11], 16.9%; in test [12], 4.73%. Besides, the inhibition is 33.9% in [13]; 1.52% in test [14]; 4.78% in test [15]; 2.03% in test [16]; 3.96% in test [17]; 0.4% in [18]. The inhibition was -0.76% in test [19] and 0.15% in test [20].
